This is one part of a sample in which hits are shown more often than they occur.
Methyltransferases: Primary Screen for Target Class Profiling of Small Molecule Inhibitors of Methyltransferases; purified enzyme, MTase-Glo SAH luminescence; stronger effect = lower value; calls only at 40 µM; hit rate 3.9% among 25,000; AID 1745853, 2022; call rule not given here
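Each enzyme was assayed with SAM and its substrate. SAH formation detected by MTase-Glo luminescence; single-point 40 uM screen[…].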
Starred values were filed as active, the others as inactive; i = inactive; + = active, no number. On the % scale 0 is the no-effect control and ±100 the full control effect.

SMILES | Methyltransferases
COc1cccc(C(=O)COc2cc(O)c3c(=O)cc(-c4ccccc4)oc3c2)c1 | i
Cc1cc(NC(=O)c2cccc(NC(=O)/C=C/CN(C)C)c2)ccc1Nc1nccc(-c2cccnc2)n1 | +
CC(C)CNC(=O)c1ccc2c(=O)n(C(C)C)c3nn(CC(=O)Nc4ccccc4F)c(=O)n3c2c1 | i
Cc1ccc(Cc2nn3c(SCC(=O)Nc4ccc(C)cc4C)nnc3[nH]c2=O)cc1 | i
Fc1cccc(-c2nnn3c2nc(N2CCCC2)c2cc(Cl)ccc23)c1 | i
COCCCN1C(=O)c2nc3ccccc3n2CC1(C)C(=O)NC1CCCCC1 (stereo unspecified) | i
Cc1ccc(N2CCN(S(=O)(=O)c3cc4c(cc3C)n(C)c(=O)n4C)CC2)c(C)c1 | i
CN1CCN2c3ccccc3Cc3ccccc3C2C1 (stereo unspecified) | i
CC1CC(O)C2(C)C(C(=O)O)=CCCC2C1(C)CCc1ccoc1 (stereo unspecified) | +
Cn1c(=O)c2ccc(C(=O)NC3CCCCC3)cc2n2c(=O)n(Cc3ccc(Cl)cc3)nc12 | i
O=C(NCc1cccc(Cl)c1)c1sc(=S)n2c1[nH]c(=O)c1cc3c(cc12)OCO3 | +
Cc1noc2c(NCCN3CCOCC3)cc(-c3ccsc3)nc12 | i
CCn1nc(CNC(=O)Cc2cccc(F)c2)c2ccccc21 | i
C=Cc1ccc(Cn2nc3n(Cc4ccccc4)c(=O)c4ccc(C(=O)NCC(C)C)cc4n3c2=O)cc1 | i
CNc1nccnc1-c1cccc(CN2CCOCC2)c1 | i
CN1CCc2cc(Cl)c(O)cc2[C@@H](c2ccccc2)C1 | i
CC(C)CCNC(=O)C1(C)Cn2nc(C(=O)NCc3ccc(N(C)C)cc3)cc2C(=O)N1C (stereo unspecified) | i
CC1CCN(S(=O)(=O)c2ccc3c(ccn3CC(=O)NCCc3ccccc3)c2)CC1 | i
CC(=O)Nc1c2n(c3ccccc13)CC(C)(C(=O)NC1CCCC1)N(CCC1=CCCCC1)C2=O (stereo unspecified) | i
CCCn1c(=O)c2ccc(C(=O)NCC(C)C)cc2n2c(=O)n(CC(N)=O)nc12 | i
OC[C@@]1(O)CO[C@H](OC[C@H]2O[C@@H](OCCc3ccccc3)[C@H](O)[C@@H](O)[C@@H]2O)[C@@H]1O | i
COc1ccccc1CNC(=O)C1c2c(n(C)c3ccccc23)SCC(=O)N1c1cc(C)cc(C)c1 (stereo unspecified) | i
CC1=CCC[C@@H]2[C@](CCc3ccoc3)(C(=O)O)[C@H](C)CC[C@@]12C | i
Cc1ccc(CCN2C(=O)CSc3c(c4ccccc4n3C)C2C(=O)NCc2ccc(F)cc2)cc1 (stereo unspecified) | i
COc1cccc(CN2C(=O)c3nc4ccccc4n3CC2(C)C(=O)NC2CCCC(C)C2C)c1 (stereo unspecified) | i
SMILES | Methyltransferases
COc1cccc([S+](=O)([O-])N2CC(N3CCc4ccccc43)C2)c1 | i
CC1CCC(NC(=O)C2(C)Cn3c(ccc3-c3ccco3)C(=O)N2C2CCCC2)CC1 (stereo unspecified) | i
COc1cccc(C2c3cccn3-c3sc4c(c3CN2C(=O)Nc2ccccc2Br)CCCC4)c1 (stereo unspecified) | i
C=C(C(=O)O)[C@@H]1CC[C@@]2(C)CC[C@H](O)[C@@]2(C(C)=O)C1 | +
O=C(CC1CCCC1)N1CCC(c2noc(-c3cnccn3)n2)C1 (stereo unspecified) | i
CCOCCCNC(=O)N1Cc2c(sc3c2CCCC3)-n2cccc2C1c1ccccc1 (stereo unspecified) | i
CCCn1c(=O)c2ccc(Cl)cc2n2c(=O)n(Cc3cccc(C)c3)nc12 | i
Cc1cccc(NC(=O)c2cc3n(n2)CC(C)(C(=O)NCc2ccc(F)cc2)N(C)C3=O)c1C (stereo unspecified) | i
CCCCNC(=O)c1cc2n(n1)CC(C)(C(=O)NC1CCCCCC1)N(C)C2=O (stereo unspecified) | i
CC(C)CCNC(=O)CCc1nnc2n(Cc3ccc(F)cc3)c(=O)c3ccccc3n12 | i
CC1(C(=O)NC2CCCCCC2)Cn2c(c(-n3cccc3)c3ccccc32)C(=O)N1Cc1ccccn1 (stereo unspecified) | i
Cc1ccc(NC(=O)N2CCC(n3c(C)cnc3-c3cccnc3)C2)cc1C (stereo unspecified) | i
CN(c1ccccc1CNc1nc(Nc2ccc3c(c2)CC(=O)N3)ncc1C(F)(F)F)S(C)(=O)=O | +
CCCn1c(=O)c2cc(F)ccc2n2c(SCC(=O)NC3CCCC3)nnc12 | i
